This is an account of results in ChEMBL document CHEMBL4513135, “CO-ADD screening of IQOG CSIS (Spain) compounds”.

The structures appear in SMILES notation. Potency and affinity values are given separately.

The subject of experiment [1] is Klebsiella pneumoniae. Particulars: Concentration 32 ug.mL-1; ASSAY_TEST Inhibition of Bacterial Growth; detection method Absorption (OD600); MEDIA CAMHB; plate type 384well; NBS; CORNING #3640; time 18 hr.
Experiment [2] concerns Candida albicans. To be noted: 32 ug/mL.
The subject of experiment [3] is Cryptococcus neoformans. Particulars: Concentration 32 ug.mL-1; ASSAY_TEST Inhibition of Fungal Growth; detection method Resazurin; Absorption (OD600-OD570); plate type 384well; NBS; CORNING #3640. In general terms: Alamar Blue is a resazurin reagent that responds to reducing activity.

The term Inhibition denotes the relative decrease from the control value, in per cent. Turning to `Cn1c(C(=O)O)cc2ccccc21`, the values for the Inhibition in experiment [1], in experiment [2] and in experiment [3] were 18.05%, 24.1% and 5.37%, respectively.
For `O=C1NC(=S)N/C1=C\c1ccccc1`, the Inhibition in experiment [1] is 18.56%; in experiment [2] it was 0.81%; in experiment [3], -1.21%.
For `Cc1ccc(/C=N/NC(=O)c2c[nH]c3ccccc23)cc1`, the Inhibition is 10.41% in experiment [1], 1.17% in experiment [2] and -0.49% in experiment [3].
For the compound `Cl.N#Cc1cc(C#N)c(N2CCCC2)nc1Cl`, the values for the Inhibition in experiment [1], in experiment [2] and in experiment [3] were 14.18%, 3.61% and -52.24%, respectively.
Take `CCOC(=O)C1=C(C)Oc2nc3c(c(N)c2C1c1ccc(O)c(OC)c1)CCC3` (centres undefined): the Inhibition in experiment [1] was 2.99%; in experiment [2], 0.9%; in experiment [3], -66.64%.
In the case of `COc1cc(Br)c(C=O)cc1OC`, the values for the Inhibition in experiment [1], in experiment [2] and in experiment [3] were 3.95%, 3.94% and -3.9%, respectively.
`N#CC1=C(N)Oc2ccc3ccccc3c2C1c1ccc(O)cc1` (centres undefined): the values for the Inhibition in experiment [1], in experiment [2] and in experiment [3] were 11.07%, 2.93% and -36.73%, respectively.
With `COc1nc(N)c(C#N)c(-c2ccccc2)c1C#N`, the Inhibition in experiment [1] was 5.51%; in experiment [2], 1.23%; in experiment [3], -13.41%.
For `COc1cccc(C=C2N=C(c3ccccc3)OC2=O)c1OC(C)=O`, in that order: 0.25%, -1.1% and -5.03%.
In the case of `O=C(COc1ccc2ccccc2c1)NNCc1c[nH]c2ccccc12`, the Inhibition was 9.52% in experiment [1], 3.01% in experiment [2] and -4.32% in experiment [3].
Take `N#Cc1cc(C#N)c(N2CCC(Cc3ccccc3)CC2)nc1N`: the Inhibition in experiment [1] is -9.32%; in experiment [2], 1.71%; in experiment [3], -23.72%.
With `Cc1cnc2ccc(Br)cn12`, the Inhibition was -1.82% in experiment [1], 1.23% in experiment [2] and -0.9% in experiment [3].
Regarding `CCOC(=O)c1cc2cc(OC(=O)Oc3ccc([N+](=O)[O-])cc3)ccc2[nH]1`, the Inhibition is 0.96% in experiment [1], 0.86% in experiment [2] and -63.93% in experiment [3].
For `COc1cc(C2c3c(nc4c(c3N)CCC4)Oc3ccc4ccccc4c32)ccc1O` (centres undefined), in that order: 23.66%, -1.69% and -4.01%.
For `COc1ccc(C2c3c(nc4c(c3N)CCCC4)Oc3ccc4ccccc4c32)c(OC)c1` (centres undefined), the Inhibition was 6.37% in experiment [1], 10.9% in experiment [2] and 16.32% in experiment [3].
As to `CCOC(=O)c1c[nH]c2ccc(OCc3ccccc3)cc12`, the values for the Inhibition in experiment [1], in experiment [2] and in experiment [3] were 12.72%, 0.34% and -4.09%, respectively.
Turning to `N#CC1=C(N)Oc2c(ccc3ccccc23)C1c1cccc([N+](=O)[O-])c1` (centres undefined), the Inhibition is 11.95% in experiment [1], 2.35% in experiment [2] and -36.01% in experiment [3].
Consider `COC(=O)C(=Cc1ccc([N+](=O)[O-])cc1)NC(=O)c1ccccc1`, for which the Inhibition in experiment [1] is 11.76%; in experiment [2], 0.51%; in experiment [3] it was -0.7%.
Regarding `C#CCN(C)Cc1cc2cc(OCCCC3CCN(C(=O)OC(C)(C)C)CC3)ccc2n1C`, the Inhibition in experiment [1] was -9.9%; in experiment [2], 1.82%; in experiment [3], -6.45%.
As to `N#CC1(Br)C(=NBr)Oc2c(ccc3ccccc23)C1c1ccc([N+](=O)[O-])cc1` (centres undefined), the Inhibition in experiment [1] is 12.27%; in experiment [2], 25.9%; in experiment [3], -87.41%.
For `COc1nc2nc3c(c(N)c2cc1C#N)CCCC3.Cl`, the figures for the Inhibition in experiment [1], in experiment [2] and in experiment [3] were 10.99%, 1.08% and -96.28%, respectively.
For the compound `N#Cc1cc(C#N)c(Cl)nc1Cl`, the Inhibition came to 2.35% in experiment [1], 33.1% in experiment [2] and 24.8% in experiment [3].
For the compound `OCc1c(-c2ccc(Br)cc2)nc2ccccn12`, the Inhibition in experiment [1] was 16.84%; in experiment [2] it was 4.83%; in experiment [3], -4.79%.
In the case of `O=C(NNCCc1ccccc1)c1cc2ccccc2[nH]1`, the results for the Inhibition in experiment [1], in experiment [2] and in experiment [3] were 0.93%, -1.59% and -3.77%, respectively.
Turning to `COC(=O)C(=Cc1ccc(OC)cc1)NC(=O)c1ccccc1`, the Inhibition in experiment [1] is 13.3%; in experiment [2] it was 6.47%; in experiment [3], -1.73%.
Turning to `C#CCNc1nc(OC)c(C#N)c(-c2ccccc2)c1C#N`, the figures for the Inhibition in experiment [1], in experiment [2] and in experiment [3] were 13.71%, 1.22% and -26.89%, respectively.
In the same order, the values of `Cl.NNN1CCc2ccccc21` are 17.38%, 2.29% and -9.55%.
In the same order, the values of `O=C(N/N=C/c1c[nH]c2ccccc12)c1ccco1` are 12.93%, 1.93% and -1.51%.
In the same order, the values of `COc1ccc2c(c1)cc(CN)n2C` are 13.36%, 2.3% and -4.4%.
Turning to `COc1cccc(C2c3c(ccc4ccccc34)OC(=NBr)C2(Br)C#N)c1` (centres undefined), the Inhibition in experiment [1] is 33.1%; in experiment [2], 26.4%; in experiment [3], -22.56%.
For `O=C(Cc1c[nH]c2ccccc12)NN=Cc1ccccc1`, in that order: -6%, -0.87% and -1.93%.
Consider `C#CCN(C)Cc1cc2cc(OCc3ccccc3)ccc2n1C.O=C(O)C(=O)O`, for which the Inhibition was 16.32% in experiment [1], 2.13% in experiment [2] and -91.88% in experiment [3].
In the case of `O=C1OC(c2ccccc2)=NC1=Cc1ccc([N+](=O)[O-])cc1`, the Inhibition in experiment [1] was 9.13%; in experiment [2], -1.46%; in experiment [3], -3.36%.
For `C#CCN(C)Cc1cc2cc(O)ccc2n1C.Cl`, in that order: 13.12%, 2.77% and -73.69%.
As for `C#CCNc1nc(N)c(C#N)c(-c2ccccc2)c1C#N`, the Inhibition in experiment [1] was -20.09%; in experiment [2] it was 2.85%; in experiment [3] it was -2.34%.
`Cc1ccc(C=C2N=C(c3ccccc3)OC2=O)cc1`: the Inhibition in experiment [1] is 9.43%; in experiment [2] it was -0.14%; in experiment [3], -5.42%.
On to `CCCCNNC(=O)c1cc2ccccc2[nH]1`, for which the Inhibition in experiment [1] is -6.75%; in experiment [2] it was -0.51%; in experiment [3], -1.71%.
For `CCOC(=O)C1=C(C)OC(N)=C(C#N)C1c1ccccc1` (centres undefined), in that order: 11.23%, 6.07% and -42.71%.
